In all, about 22,000 compounds went through this assay and about 1,100 (5%) were called active. For the sample, actives were picked, then their nearest neighbours and some compounds at random. A number with no mark means an inactive call. Rule as the data show it: active = activity score above about 55%; inconclusive = no clear call, values can overlap the other calls; inactive = below that.
Assay: inhibitors of intracellular Trypanosoma cruzi, primary screen, cell-based, plate reader, single point, set 2 (AID 651903);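 also: parasites and compound incubated about four days before reading; 0% = median of neutral control wells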
Conditions: intracellular Trypanosoma cruzi in host cells, at 5.01 µM, stronger effect = higher value

| Structure (SMILES) | activity score (inhibition) |
| --- | --- |
| C[C@H]1CN([C@@H](C)CO)C(=O)c2cccc(NC(=O)c3ccc(-c4nccs4)cc3)c2O[C@H]1CN(C)Cc1ccc(C(=O)O)cc1 | -0.442% |
| C[C@@H]1CN([C@H](C)CO)C(=O)Cc2cc(NC(=O)CCCN(C)C)ccc2O[C@@H]1CN(C)Cc1ccc(Oc2ccccc2)cc1 | -28.8% |
| COc1ccc(S(=O)(=O)Nc2ccc3c(c2)C(=O)N([C@H](C)CO)C[C@H](C)[C@@H](CN(C)Cc2ccc(-c4ccccc4)cc2)O3)cc1 | 55.9% (active) |
| C[C@H](CO)N1C[C@H](C)[C@H](CN(C)Cc2ccc(C(=O)Nc3ccccc3N)cc2)Oc2ccc(NS(C)(=O)=O)cc2C1=O | 16% |
| Cc1ccc(S(=O)(=O)N(C)C[C@@H]2Oc3ccc(NC(=O)Cn4cnnn4)cc3CC(=O)N([C@H](C)CO)C[C@H]2C)cc1 | 9.72% |
| C[C@@H]1CN([C@H](C)CO)C(=O)Cc2cc(NC(=O)Cc3cn(C)c4ccccc34)ccc2O[C@@H]1CN(C)S(=O)(=O)c1ccccc1 | 47.8% |
| Cc1ccc(S(=O)(=O)Nc2ccc3c(c2)C(=O)N([C@@H](C)CO)C[C@@H](C)[C@H](CN(C)Cc2ccc(C(F)(F)F)cc2)O3)cc1 | 52.7% |
| C[C@H](CO)N1C[C@H](C)[C@@H](CN(C)Cc2ccccc2)Oc2c(NC(=O)CCCCCC(=O)Nc3ccccc3N)cccc2C1=O | 75.8% (active) |
| C[C@@H]1CN([C@H](C)CO)C(=O)c2cc(NC(=O)Nc3ccccc3)ccc2O[C@H]1CN(C)Cc1ccc(Cl)c(Cl)c1 | -34% |
| Cc1ccc(S(=O)(=O)Nc2ccc3c(c2)CC(=O)N([C@@H](C)CO)C[C@H](C)[C@H](CN(C)Cc2ccc(C(=O)Nc4ccccc4N)cc2)O3)cc1 | 66.2% (active) |
| C[C@H]1CN([C@@H](C)CO)C(=O)c2cccc(NS(C)(=O)=O)c2O[C@@H]1CN(C)C(=O)Nc1ccc(F)cc1 | -4.72% |
| C[C@@H]1CN([C@@H](C)CO)C(=O)c2cccc(NC(=O)c3ccc(-c4nccs4)cc3)c2O[C@@H]1CN(C)Cc1ccncc1 | 20.7% |
| COc1ccc(S(=O)(=O)Nc2ccc3c(c2)CC(=O)N([C@@H](C)CO)C[C@@H](C)[C@@H](CN(C)Cc2ccc(C(=O)Nc4ccccc4N)cc2)O3)cc1 | 54% |
| COc1ccc(NC(=O)Nc2ccc3c(c2)CC(=O)N([C@@H](C)CO)C[C@H](C)[C@H](CN(C)C(=O)Nc2ccc4c(c2)OCO4)O3)cc1 | -16.4% |
| Cc1noc(C)c1S(=O)(=O)Nc1ccc2c(c1)C(=O)N([C@@H](C)CO)C[C@H](C)[C@H](CN(C)Cc1ccc(C(=O)Nc3ccccc3N)cc1)O2 | 74% (active) |
| C[C@H](CO)N1C[C@H](C)[C@@H](CN(C)S(C)(=O)=O)Oc2c(NC(=O)c3ccc(-c4nccs4)cc3)cccc2C1=O | -3.29% |
| C[C@@H]1CN([C@@H](C)CO)C(=O)c2cc(NC(=O)c3ccncc3)ccc2O[C@@H]1CN(C)S(C)(=O)=O | -8.16% |
| Cc1ccc(S(=O)(=O)N(C)C[C@@H]2Oc3c(NC(=O)c4nc5ccccc5s4)cccc3C(=O)N([C@H](C)CO)C[C@@H]2C)cc1 | 81.1% (active) |
| Cc1noc(C)c1NC(=O)Nc1ccc2c(c1)C(=O)N([C@H](C)CO)C[C@H](C)[C@@H](CN(C)C(=O)Nc1ccccc1)O2 | -16.8% |

| Structure (SMILES) | activity score (inhibition) |
| --- | --- |
| Cc1noc(C)c1S(=O)(=O)Nc1ccc2c(c1)C(=O)N([C@H](C)CO)C[C@H](C)[C@H](CN(C)S(=O)(=O)c1cn(C)cn1)OCCCC[C@@H](C)O2 | -39.1% |
| COc1ccc(NC(=O)Nc2ccc3c(c2)CC(=O)N([C@@H](C)CO)C[C@H](C)[C@@H](CN(C)CC2CCCCC2)O3)cc1 | -4.28% |
| O=C(O)CCCCCCC(=O)NN=C1CCCCCC1 | -26.3% |
| C[C@H]1CN([C@@H](C)CO)C(=O)Cc2cc(NS(=O)(=O)c3cccs3)ccc2O[C@@H]1CN(C)Cc1ccc(Oc2ccccc2)cc1 | 42.4% |
| CNC[C@H]1Oc2c(NC(=O)C3CC3)cccc2C(=O)N([C@@H](C)CO)C[C@@H]1C | -26.9% |
| C[C@H]1CN([C@@H](C)CO)C(=O)c2cccc(NC(=O)CCCCCC(=O)Nc3ccccc3N)c2O[C@H]1CN(C)C(=O)Nc1ccccc1 | -8.85% |
| Cc1ccc(S(=O)(=O)N(C)C[C@@H]2Oc3ncc(-c4cc5ccccc5o4)cc3C(=O)N([C@H](C)CO)C[C@@H]2C)cc1 | 76.5% (active) |
| C[C@H](CO)N1C[C@H](C)[C@H](CN(C)S(C)(=O)=O)Oc2c(NC(=O)Nc3cccc4ccccc34)cccc2C1=O | -17.4% |
| Cc1noc(C)c1NC(=O)N(C)C[C@H]1Oc2ccc(NC(=O)Nc3ccc(C(F)(F)F)cc3)cc2CC(=O)N([C@@H](C)CO)C[C@@H]1C | -4.63% |
| C[C@H](CO)N1C[C@H](C)[C@H](CN(C)Cc2ccc(C(=O)Nc3ccccc3N)cc2)Oc2ccc(NC(=O)Nc3ccccc3)cc2CC1=O | 48.5% |
| C[C@H]1CN([C@@H](C)CO)C(=O)Cc2cc(NC(=O)Cc3cn(C)c4ccccc34)ccc2O[C@@H]1CN(C)Cc1ccc(C(F)(F)F)cc1 | 65.6% (active) |
| COc1ccc(S(=O)(=O)Nc2ccc3c(c2)C(=O)N([C@H](C)CO)C[C@H](C)[C@H](CN(C)Cc2ccc(C(F)(F)F)cc2)O3)cc1 | 24.5% |
| CCCC(O)C#Cc1cnc2c(c1)C(=O)N([C@H](C)CO)C[C@H](C)[C@H](CN(C)Cc1ccc(F)cc1)O2 (some centres not stated) | 18.5% |
| C[C@H](CO)N1C[C@H](C)[C@H](CN(C)Cc2ccc(C(F)(F)F)cc2)Oc2ccc(NS(=O)(=O)c3ccc(Cl)cc3)cc2C1=O | 60.9% (active) |
| C[C@H](CO)N1C[C@H](C)[C@H](CN(C)S(=O)(=O)c2ccc(F)cc2)Oc2ncc(-c3ccc(F)cc3)cc2C1=O | 30.4% |
| COc1ccc(NC(=O)N(C)C[C@@H]2Oc3ncc(-c4cccc(OC)c4)cc3C(=O)N([C@H](C)CO)C[C@@H]2C)cc1 | 16.6% |
| COc1ccc(CN(C)C[C@@H]2Oc3ccc(NS(=O)(=O)c4cn(C)cn4)cc3C(=O)N([C@@H](C)CO)C[C@H]2C)cc1 | -24.5% |
| C[C@H]1CN([C@@H](C)CO)C(=O)Cc2cc(NC(=O)Nc3cccc4ccccc34)ccc2O[C@H]1CN(C)CC1CC1 | -24.3% |

From PubChem BioAssay AID651903 (Broad Institute, 2012)
